# According to PubChem BioAssay AID488969 (Vanderbilt High Throughput Screening Facility, 2010):
# Whole data set: some 110,000 compounds, median “z-score” near -0.1, cut for the highest 2% near 2. The list comes from a sample in which the highest values are over-represented; it also holds similar structures and randomly drawn compounds. Activity calls are given as the source filed them.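 Rule for the calls: active = z-score in the third read window above 3 or below -3; inactive = the rest.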
# Target: Metabotropic glutamate receptor 8 (Rattus norvegicus) (UniProt P70579)
# Assay: mGluR8 Gi/Go-coupled signaling modulation – cell-based, rat, thallium flux, HTS, primary screen (AID 488969)
# Settings: HEK293 rat mGluR8, GIRK (G protein-gated inwardly rectifying potassium channel) thallium flux, FluoZin2; at 10 µM; stronger effect = higher value; submaximal glutamate (EC20) added with thallium
# Metabotropic glutamate receptor 8 (Rattus norvegicus), sequence (P70579 whole entry, looked up): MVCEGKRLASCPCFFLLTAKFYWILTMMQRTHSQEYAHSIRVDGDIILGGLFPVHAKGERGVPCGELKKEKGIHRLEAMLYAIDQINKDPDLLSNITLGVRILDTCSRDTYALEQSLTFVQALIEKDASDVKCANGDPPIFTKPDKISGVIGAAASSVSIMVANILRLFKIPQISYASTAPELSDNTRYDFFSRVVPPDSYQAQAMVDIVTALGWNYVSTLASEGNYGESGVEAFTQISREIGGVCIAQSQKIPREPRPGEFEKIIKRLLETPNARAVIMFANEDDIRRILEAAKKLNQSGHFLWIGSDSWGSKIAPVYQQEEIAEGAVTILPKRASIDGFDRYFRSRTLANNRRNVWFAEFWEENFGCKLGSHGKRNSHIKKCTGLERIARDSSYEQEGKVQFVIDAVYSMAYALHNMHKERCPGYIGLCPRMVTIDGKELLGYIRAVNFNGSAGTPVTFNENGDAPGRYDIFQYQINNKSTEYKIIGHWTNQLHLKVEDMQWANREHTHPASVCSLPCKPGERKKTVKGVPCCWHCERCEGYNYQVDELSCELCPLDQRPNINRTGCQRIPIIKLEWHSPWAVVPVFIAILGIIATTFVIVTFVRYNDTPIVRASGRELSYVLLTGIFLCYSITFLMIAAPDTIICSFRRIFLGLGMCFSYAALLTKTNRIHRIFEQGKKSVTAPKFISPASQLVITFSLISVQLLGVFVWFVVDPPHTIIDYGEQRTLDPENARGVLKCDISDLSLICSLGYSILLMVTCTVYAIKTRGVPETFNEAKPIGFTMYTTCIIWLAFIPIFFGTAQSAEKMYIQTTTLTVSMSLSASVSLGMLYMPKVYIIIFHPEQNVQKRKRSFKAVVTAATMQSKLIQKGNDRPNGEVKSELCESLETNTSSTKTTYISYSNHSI
row,SMILES,z-score
1,Cc1cccc(NC(=S)NCC23C=CC(O2)C2C(=O)N(c4ccc(Cl)cc4)C(=O)C23)c1 (stereo not given),-0.343
2,CC1Oc2ccccc2N(CC(=O)NCCc2ccccc2)C1=O (stereo not given),2.08
3,Cc1ccc(S(=O)(=O)N2CCCCC2)cc1NC(=O)COC(=O)Cc1ccc(Cl)cc1,-0.0868
4,CC1(C)Cc2nc(NCCN3CCOCC3)c(C#N)cc2CO1,7.19 (active)
5,NC(=S)NNC(=O)Nc1ccc(Cl)c(Cl)c1,0.243
6,CCC(c1nnnn1Cc1ccc(OC)cc1)N(CCCO)Cc1cc2cc3c(cc2[nH]c1=O)OCO3 (stereo not given),5.57 (active)
7,COc1ccc2occ(C(=O)c3cccs3)c2c1,0.191
8,Cc1cc(C)cc(OCCCCCNCCO)c1,-0.911
9,Cc1cc(C)cc(C(=O)N2CCCCCC2)c1,0.076
10,CO/N=C/c1ccc(Sc2ccc(C)cc2)c([N+](=O)[O-])c1,-0.349
11,CCOC(=O)c1ccc(NC(=O)CCNC(=O)c2ccc([N+](=O)[O-])cc2)cc1,-0.327
12,O=C(O)COc1ccc(/C=N/n2c(COc3ccccc3)nc3ccccc3c2=O)cc1,-0.124
13,CCc1ccc(/C=C(\Cl)c2nc3cc(Cl)ccc3c(=O)[nH]2)cc1,0.511
14,Cc1csc(SCC(=O)NCc2cccs2)n1,0.824
15,N#C/C(=C\c1c(N2CCC(C(N)=O)CC2)nc2ccccn2c1=O)C(=O)NCc1ccco1,-0.0915
16,CC1(C)Cc2ccccc2C(/C(=N\Nc2cccc(Cl)c2)C(N)=O)=N1,3.23 (active)
17,Fc1ccc(C(c2nnnn2Cc2ccco2)N2CCN(C3CCCCC3)CC2)cc1 (stereo not given),2.31
18,S=C(Nc1ccccc1)Nc1cc(Cl)ccc1Oc1ccccc1,3.43 (active)
19,CCc1ccc(OCC(O)CN2CCC(CN3C(=O)c4cccc5cccc(c45)C3=O)CC2)cc1 (stereo not given),-0.57
20,Cc1ccccc1NC(=S)NNc1ncc(C(F)(F)F)cc1Cl,0.522
21,COC(=O)c1[nH]c2ccc(F)cc2c1NC(=O)CCN1CCN(Cc2ccc3c(c2)OCO3)CC1,-0.752
22,COc1ccc(N2CCN(CCCNC(=O)Nc3ccccc3)CC2)cc1,0.121

row,SMILES,z-score
1,CCOc1nc(C)ccc1-c1noc(-c2ccncc2)n1,0.775
2,CCCCCC(=O)NC(=S)Nc1ccc(N2CCCCC2)c(Cl)c1,-0.183
3,CCCc1ncc(C(O)c2cccc3ccccc23)n1C (stereo not given),0.327
4,CC(C)OC(=O)/C(=C\C=C\c1ccccc1)NC(=O)c1ccccc1,-0.143
5,CC(C)=C1C2CCC1C1C(=O)N(c3nc(-c4ccc(C(C)C)cc4)c(C)s3)C(=O)C21 (stereo not given),-0.0235
6,CCc1nc(SCC(=O)Nc2c(C)n(C)n(-c3ccccc3)c2=O)n[nH]1,-0.584
7,S=C(NCCc1ccccc1)Nc1ccc(Br)cc1,0.268
8,COC(=O)CSc1nc2ccccc2o1,-0.541
9,CCN(CC)c1ccc(NC(=O)c2nc3nc(C)cc(C(F)F)n3n2)cc1,3.02 (active)
10,Cc1cccc2cc(/C=N/NC(=O)c3ccccc3O)c(Cl)nc12,0.0387
11,COC(=O)C1=C(C)N(C)C(=O)NC1c1ccccc1 (stereo not given),-0.573
12,Cn1ccnc1SCC(=O)Nc1ccc(Oc2ccccc2)cc1,2.29
13,COc1ccc(C2CC(c3ccc(Cl)cc3)n3nc(N)nc3N2)cc1 (stereo not given),2.61
14,Cc1cccc(C(=O)Nc2nnc(SCC(=O)Nc3ccc4c(c3)oc3ccccc34)s2)c1,-0.242
15,CC(=O)NC(=S)Nc1ccc(NC(=O)COc2ccc(Cl)cc2Cl)cc1,-0.0173
16,COC(=O)N/N=C/c1ccc([N+](=O)[O-])o1,-0.0263
17,Fc1ccccc1CNC(=S)Nc1ccc(Cl)cc1,2.23
18,COc1ccc(/C(C)=N/NC(=S)NCc2ccco2)cc1,4.34 (active)
19,CCNC(=S)N/N=C(\C)c1ccc(Cl)s1,4.7 (active)
20,Cc1ccc(NC(=S)NCCO)c(C)c1,-0.044
21,Cc1cc(NC(=O)CSc2nc3ccccc3n2CC(=O)N2CCCCC2)no1,0.0584
22,CCOC(=O)c1[nH]c(C)c(/C(O)=C2\C(=O)C(=O)N(CCN(C)C)C2c2ccc(C)o2)c1C (stereo not given),-0.288

row,SMILES,z-score
1,O=C(Nc1cnn(C23CC4CC(CC(C4)C2)C3)c1)c1cc(-c2ccccc2)on1,0.107
2,O=C(COc1ccc(C(=S)N2CCOCC2)cc1)N1CCCC1,-0.301
3,COc1ccc(OC)c(C(=O)c2ccc(C(=O)Nc3cccc4ccccc34)cc2)c1,0.682
4,COc1ccc(S(=O)(=O)N[C@@H](Cc2ccc(Cl)cc2)C(=O)N2CC[C@@]3(O)CCCC[C@H]3C2)cc1,-0.0964
5,C#CCn1c(S(=O)(=O)Cc2ccc(C)cc2)nc(-c2ccccc2)c1-c1ccccc1,-0.259
6,C/C(=N/NC(=O)c1ccoc1C)C12CC3CC(CC(C3)C1)C2,0.37
7,Cc1cc(C)n(S(=O)(=O)c2ccc(C(C)(C)C)cc2)n1,-1.41
8,O=C1c2ccccc2-c2cccc(NS(=O)(=O)c3ccc(C(F)(F)F)cc3)c21,2.66
9,O=C(Nc1cc(Cl)cc(Cl)c1)C1CCC(=O)N1Cc1ccccc1Cl (stereo not given),-0.359
10,Cc1csc(NC(=O)CSc2nnc(-c3cc(C)on3)o2)n1,0.301
11,NC(=O)Nc1cccc2ccccc12,4.53 (active)
12,CCCCNC(=S)NNC(=O)c1csc(C)c1C,0.0325
13,O=C(CSc1nc2ccsc2c(=O)n1NC(=O)c1ccccc1)Nc1nccs1,-0.202
14,O=C(NC(=S)Nc1ccccc1N1CCOCC1)c1ccco1,9.71 (active)
15,Cc1nn(C)c(C)c1S(=O)(=O)N(CC(=O)N1CCc2ccccc2C1)c1ccc(C(C)C)cc1,-0.0258
16,COc1cc(C2NC(=O)NC(C)=C2C(=O)NCc2ccccc2)c(Cl)cc1O (stereo not given),0.0361
17,CCOC(=O)C1=C(c2ccccc2)OC(N)=C(C#N)C1c1cccs1 (stereo not given),0.288
18,COC(=O)c1[nH]c2ccc(C)cc2c1NC(=O)CN1CCCC(C)(C)C1,-0.603
19,C=COCCNC(=O)Nc1ccc(Cl)c(Cl)c1,3.37 (active)
20,Cn1c(NC(=O)Cc2cccs2)cc(=O)n(C)c1=O,0.422
21,CCCS(=O)(=O)N1CCCC(c2nc(-c3ccc(OC)cc3)no2)C1 (stereo not given),0.0798
22,COc1ccc(NC(=O)C23CC4CC(C2)CC(n2cnc(Br)n2)(C4)C3)cc1Cl,-0.254

row,SMILES,z-score
1,Cc1cccc(NC(=O)c2sc(NC(=O)COc3ccccc3)c(C#N)c2C)c1C,-0.152
2,O=C(Nc1nnc(-c2cccs2)o1)c1cccc(C(F)(F)F)c1,14.1 (active)
3,CCn1c(=S)[nH]c2ccccc21,0.63
4,O=C(OCC(=O)N1CCc2ccccc21)c1cccc(S(=O)(=O)N2CCCc3ccccc32)c1,-0.134
5,CCCOc1ccc(C(=O)NNC(=S)NC(=O)c2cc(-c3ccc(Cl)cc3)nc3ccccc23)cc1,-0.0891
6,Cc1ccc(N(C(C)C(=O)Nc2ccc(S(=O)(=O)N3CCOCC3)cc2)S(C)(=O)=O)cc1 (stereo not given),0.137
7,CC(C)C(=O)NC(C)C(c1cccs1)N1CCN(C)CC1 (stereo not given),0.199
8,C/C(=N\NC(=S)NC(C)C)c1ccc(Cl)s1,5.46 (active)
9,Cc1ccc(C(=O)Nc2nc(-c3ccccc3)c(-c3ccccc3)o2)cc1,3.53 (active)
10,COc1cc(SC#N)ccc1N=Cc1c(C)[nH]n(-c2cccc3ccccc23)c1=O,-0.32
11,O=C(NC(NC(=O)c1ccccc1)C(=O)c1ccccc1)c1ccccc1,-0.143
12,CSc1cc(C)n(-c2ccccc2)c(=S)c1C(C)=O,-0.0675
13,COc1ccc(N(CC(=O)NCc2ccc3c(c2)OCO3)S(=O)(=O)c2c(C)nn(C)c2C)cc1,-0.575
14,Cn1nnnc1SCC(=O)N(C1CCCCC1)C1CCCCC1,2.45
15,O=C(O)CCCC(=O)Nc1ccc(Br)cc1,0.0741
16,CC(=O)NC12CC3CC(CC(CC(=O)O)(C3)C1)C2,0.634
17,O=C(N/N=C/c1ccc([N+](=O)[O-])s1)c1cccc(Br)c1,6.96 (active)
18,CCCCC(=O)Nc1ccc(C(=O)Nc2nc(CC(=O)OCC)cs2)cc1,-0.728
19,CCOC(=O)C1C(=O)C=C(c2ccc(C)cc2)CC1c1ccco1 (stereo not given),-0.0925
20,O=C(NCCN1CCCCC1)c1ccco1,0.151
21,CCN(CC)S(=O)(=O)c1ccc(/C=C/C(=O)Nc2ccc(F)c(F)c2F)cc1,-0.0872
22,Nc1ccccc1SCC(=O)Nc1ccc(N2CCOCC2)cc1,2.53

row,SMILES,z-score
1,COC(=O)c1ccc(C(=O)NC(=S)Nc2nc3c(s2)CC(C)CC3)cc1 (stereo not given),0.17
2,COc1ccc(Oc2coc3cc(OC(=O)N4CCOCC4)ccc3c2=O)cc1,-0.0315
3,CCC(=O)Nc1ccc(N2CCN(Cc3ccccc3)CC2)cc1,0.042
4,CC(=O)c1c(C)[nH]c(C(=O)COc2ccc(C#N)cc2)c1C,-0.0197
5,CS(=O)(=O)c1ccc2nc(NC(=O)C3COc4ccccc4O3)sc2c1 (stereo not given),0.303
6,O=C(NC(Nc1nc2ccccc2s1)(C(F)(F)F)C(F)(F)F)c1ccccc1,-0.124
7,CCC(C)(C(=O)NC1CCCCC1)N(C(=O)C1CCC(=O)N1)c1ccccc1 (stereo not given),0.963
8,Cc1ccc(SCCC(=O)Nc2ccc(Br)c(C)c2)cc1,-0.0218
9,COCCNC(=O)CS(=O)Cc1nc(-c2ccc(Cl)cc2)oc1C (stereo not given),0.00619
10,CCC/C=N/NC(=O)c1[nH]c2c([N+](=O)[O-])cccc2c1C,2.02
11,O=C(CN(Cc1ccccc1)C(=O)CSc1nnc(COc2ccccc2)o1)NC1CCCC1,0.0593
12,O=C1CC(N2CCN(c3nc4ccccc4s3)CC2)C(=O)N1c1ccc(F)cc1 (stereo not given),7.65 (active)
13,C=COCCNC(=O)Nc1ccc(Cl)cc1Cl,0.104
14,COc1cc(/C=N/NC(=O)CC23CC4CC(CC(C4)C2)C3)cc(Br)c1OCC(=O)N(C)C,-0.225
15,CCOC(=O)c1cc2c(nc1N)CC(C)(CC)OC2 (stereo not given),-0.0521
16,CCCCSc1nc(N)c(NC(=O)c2ccco2)c(=O)[nH]1,3.07 (active)
17,CCC(=O)NC(=S)Nc1ccc(NC(=O)COc2ccc(Cl)c(C)c2)cc1,-0.0852
18,O=C(CSc1nc(O)cc(=O)n1-c1ccccc1)N1CCCCC1,4.46 (active)
19,O=C(Nc1ccc(Br)cc1F)c1ccc2c(c1)N(Cc1ccccc1)C(=O)CS2=O (stereo not given),1.3
20,O=C(CN1C(=O)c2ccccc2C1=O)NCCc1c[nH]c2ccccc12,-0.164
21,Clc1ccc(OCc2cc(-c3ccccc3)no2)c(Cl)c1,-0.0969
22,S=C(NCc1ccncc1)Nc1cccc(Cl)c1,-0.135
